# Results published in PubChem BioAssay AID2006 (Sanford-Burnham Center for Chemical Genomics, 2009).
# About 1,000 (0.34%) of roughly 290,000 compounds were called active. Rule as the data show it: active = inhibition above about 50% (passing the limit was not always enough); inconclusive = no clear call, values can overlap the other calls. Shown is part of a subset that was picked to be rich in actives.
# Target: SUMO-conjugating enzyme UBC9 (Homo sapiens) (UniProt P63279)
# Assay: inhibitors of in vitro SUMOylation cascade, primary screen, biochemical, HTRF, uHTS (AID 2006)
# Conditions: HTRF SUMOylation assay, SAE1/SAE2 + UBC9, in vitro, at 35 µM, stronger effect = higher value
# Sequence of SUMO-conjugating enzyme UBC9 (Homo sapiens) (P63279 whole entry, looked up): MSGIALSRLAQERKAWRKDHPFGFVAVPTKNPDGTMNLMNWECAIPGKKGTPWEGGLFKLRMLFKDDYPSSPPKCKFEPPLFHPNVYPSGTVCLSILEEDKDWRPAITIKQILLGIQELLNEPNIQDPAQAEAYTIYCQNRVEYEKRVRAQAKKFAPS
Structure (SMILES),inhibition,inhibition (average of repeat tests) [%]
O=C(Nc1ccccc1N1CCCC1)c1ccc2ccccc2c1,1.5% (inactive),–
Cc1ccc(C2Nc3cccc4cccc(c34)N2)cc1,8.5% (inactive),–
O=C1Nc2cc(C(=O)N3CCC(N4CCCCC4)CC3)ccc2S/C1=C\c1ccccc1,10.8% (inactive),–
CCC(CC)C(=O)Nc1ccc(S(=O)(=O)Nc2nccs2)cc1,14.7% (inactive),–
Cc1cc(/C=C2\SC(=O)N(C)C2=O)c(C)n1-c1cccc(C(=O)O)c1,0.8% (inactive),–
O=c1c(/C=N/O)coc2ccc(Cl)cc12,8.4% (inactive),–
Cc1cc(OC(C)C(=O)NC2CC(C)(C)NC(C)(C)C2)c2c(C)cc(=O)oc2c1 (configuration not stated),33.5% (inactive),–
CC(C)(C)OC(=O)c1c(N)n(CCCN2CCCC2=O)c2nc3ccccc3nc12,62.9% (active),40.3
CN(C)S(=O)(=O)c1cccc(-c2nn(-c3ccccc3)cc2/C=C2\SC(=S)N(CC(=O)O)C2=O)c1,37.3% (inactive),–
CC(=O)Nc1ccc(-c2cn3cccnc3n2)cc1,55.4% (active),53.3
CCc1c(C)nc(N)n2c(SCC(=O)NC3CCCCC3)nnc12,-11.4% (inactive),–
CCN(CC)CCn1c(N)c(S(=O)(=O)c2ccccc2)c2nc3ccccc3nc21,11.7% (inactive),–
CN1CCN(c2ccc(S(=O)(=O)Nc3ccccc3)cc2[N+](=O)[O-])CC1,21.3% (inactive),–
CC(=O)N/C(=N/c1nc(C)cc(C)n1)Nc1ccc(F)cc1F,10.8% (inactive),–
O=C(N/C(=C/c1ccc(Cl)cc1)C(=O)N1CCCCC1)c1ccco1,22% (inactive),–
Cc1ccc(S(=O)(=O)c2c(N)n(C)c3nc4ccccc4nc23)cc1,18.6% (inactive),–
C=CCc1ccccc1OCC(O)CN1CCN(CCO)CC1 (configuration not stated),0.7% (inactive),–
CCOc1ccc(OCc2ccc(C(=O)N(C)c3ccccc3)o2)cc1,5% (inactive),–
COc1ccc(NC(=O)CN(C)CC(=O)Nc2cccc(C(F)(F)F)c2)cc1,0.2% (inactive),–
COC(=O)c1nc2n(n1)C(c1ccc([N+](=O)[O-])cc1)C(C(=O)Nc1ccc(Cl)cc1)=C(C)N2 (configuration not stated),56.7% (active),44.5
COc1ccc(C2NC(=O)N(C)C(C)=C2[N+](=O)[O-])cc1 (configuration not stated),-5.6% (inactive),–

Structure (SMILES),inhibition,inhibition (average of repeat tests) [%]
Cc1cccc(N=C2NC(=O)/C(=C/c3cn(C)c4ccccc34)S2)c1,12.3% (inactive),–
CCOC(=O)c1c(-c2ccccc2)oc2cc(Br)c(O)c(C=O)c12,-19% (inactive),–
CCOC(=O)c1c(C)[nH]c2c1-c1ccccc1C(=O)C2=O,86.9% (active),–
O=S(=O)(c1ccc(Br)c2ccccc12)N1CCOCC1,2.6% (inactive),–
CCOc1ccc(N(CC(=O)NCCc2ccc(F)cc2)S(=O)(=O)c2ccccc2)cc1,-1.5% (inactive),–
COc1cccc(S(=O)(=O)NCc2ccc(C(=O)NCc3ccccn3)cc2)c1,0.6% (inactive),–
CCc1ccc(-c2nc(SCC(=O)NC3CCCC3)n[nH]2)cc1,-14.4% (inactive),–
O=C(CCc1ccccc1)Nc1ccnn1C1CCN(Cc2ccc(OCCO)cc2)CC1,6.4% (inactive),–
O=C(Nc1ccc2nccnc2c1)c1ccco1,28.4% (inactive),–
CC1CCN(S(=O)(=O)c2ccc3c(c2)n(C)c(=O)n3C)CC1,6.7% (inactive),–
CCOCc1nnc(NC(=O)CCS(=O)(=O)Cc2ccccc2)s1,0.9% (inactive),–
CCOc1ncccc1C(=O)NCCc1ccc(OC)cc1,-5.7% (inactive),–
CCN1CC=C2C(C#N)=C(N)C(C#N)(C#N)[C@H](c3ccoc3)[C@H]2C1,67.7% (active),–
COc1cccc(-n2c(=S)sc3c(=O)n(-c4ccccc4C)c(SCC(=O)O)nc32)c1,6.2% (inactive),–
C/C(=N/Nc1nc(-c2ccccc2)c(CC(=O)O)s1)c1ccccc1,7% (inactive),–
O=C(N/N=C/c1cccc(OCc2ccccc2)c1)c1ccc(Br)o1,4.8% (inactive),–
O=C(N/N=C/c1cc(Cl)cc([N+](=O)[O-])c1O)C(O)(c1ccccc1)c1ccccc1,-22% (inactive),–
O=C(NCc1ccccn1)c1ccc2nc(-c3ccco3)c(-c3ccco3)nc2c1,74.1% (active),–
Oc1ccccc1C1=NN(c2ccccc2)C(c2ccccc2)C1 (configuration not stated),11% (inactive),–
CCOc1ccc(C2/C(=C(/O)c3ccc4c(c3)CC(C)O4)C(=O)C(=O)N2CCCn2ccnc2)cc1 (configuration not stated),-13.9% (inactive),–
Cc1ccc(-n2ncc(C(=O)NC3CC3)c2C2CCN(C(=O)OC(C)(C)C)CC2)c(C)c1,-2.6% (inactive),–

Structure (SMILES),inhibition,inhibition (average of repeat tests) [%]
CCc1nnc(NC(=O)/C=C/c2ccc(C)o2)s1,7.9% (inactive),–
O=C(Nc1ccc(N2CCCC2=O)cc1)c1cncc(Br)c1,-7.3% (inactive),–
O=C(O)c1ccc(Cn2c(=S)[nH]c3cc(Cl)ccc3c2=O)cc1,1.5% (inactive),–
Cc1c(Cl)cccc1NC(=O)CCC(=O)N/N=C/c1ccco1,-5.3% (inactive),–
O=C(Nc1ccc(S(=O)(=O)Nc2nccs2)cc1)c1cc(=O)[nH]c2ccccc12,30.5% (inactive),–
O=C(Nc1ccc(S(=O)(=O)Nc2nccs2)cc1)c1cc(-c2ccncc2)nc2ccccc12,50% (active),–
O=C(O)c1ccccc1NC(=O)c1ccccc1-c1ccccc1C(=O)O,9% (inactive),–
CN1CCC(=O)N([C@H](CO)Cc2ccccc2)CC1,13% (inactive),–
NS(=O)(=O)c1ccc(CNC(=O)c2cccc(Oc3ccccc3)c2)cc1,-2.7% (inactive),–
Cc1ccc(NS(=O)(=O)c2ccc(-c3coc(C)n3)cc2)c(C)c1,-8.6% (inactive),–
COc1cc2c(cc1OC)C(C(=O)Nc1cc(C)c(OC)c(C)c1)CC(=O)N2 (configuration not stated),1.4% (inactive),–
COc1ccc(CNC(=O)c2ccc(Br)s2)cc1OC,0.1% (inactive),–
CCOCc1nnc(NC(=O)CCC2CCCCC2)s1,10.6% (inactive),–
Cc1c(-c2cccc(Cl)c2)nc2ccccc2c1C(=O)OCC(=O)N(C)C1CCS(=O)(=O)C1 (configuration not stated),0.4% (inactive),–
Cc1ccc(-c2nn(-c3ccccc3)cc2/C=C2\SC(=S)N(CCCCCC(=O)O)C2=O)o1,55.1% (active),59.6
CCC(=O)Nc1c(S(=O)(=O)c2ccccc2)c2nc3ccccc3nc2n1Cc1ccccc1,98.2% (active),–
Cc1nc2c(c(=O)n1Cc1ccco1)c1nc3ccccc3nc1n2Cc1ccccc1,31.7% (inactive),–
CC(CC(=O)N1CCN(S(=O)(=O)c2ccccc2)CC1)n1cncn1 (configuration not stated),14.6% (inactive),–
N#CC1(NC(=O)COC(=O)CCN=C2NS(=O)(=O)c3ccccc32)CCCCC1,2.6% (inactive),–
Cc1ccc(N=C2NC(=O)/C(=C/C=C/c3ccco3)S2)cc1C,54.8% (active),–
COc1ccc(CN2CCOC2=O)cc1OC,-0.8% (inactive),–
